In the OligoGym collection one finds sensor-assay potency score (higher = more potent) data, which are given here for 40 sequences.
Also: reference of the scale not given here.

In one assay the target is LIG4. Briefly: pooled miR-30 sensor sort-seq; sequence = guide strand. The following applies: shRNA.
In turn, TTGCTGACTAACACCAAGCTTT returned a sensor-assay potency score (higher = more potent) of -0.307.

For the sequence TTCCTTTCTGTAAACATCTTGG, the sensor-assay potency score (higher = more potent) is -0.486.

Sequence TTCTTCAGGAGTCTGCTCGTTA returned a sensor-assay potency score (higher = more potent) of 0.109.

Consider TTTTAGATCATTAAGTCTCATA, for which the sensor-assay potency score (higher = more potent) was -0.76.

Sequence TAGTTTGCTGACTAACACCAAG returned a sensor-assay potency score (higher = more potent) of -1.17.

Regarding TAGCTTTTTATTATTAACCATC, the sensor-assay potency score (higher = more potent) is -1.43.

For TAGTCCACTGACATACTCTGGT, the sensor-assay potency score (higher = more potent) turned out to be 0.198.

The sequence TTTCTGTAAACATCTTGGCTTC came in with a sensor-assay potency score (higher = more potent) of -0.577.

As to TTTATTGTTACATTTGGCCTTA, the sensor-assay potency score (higher = more potent) stood at 0.231.

TTTATATACATCTCCATCTTTG returned a sensor-assay potency score (higher = more potent) of -1.01.

In turn, TAACACAAAACTCTACATCTTC returned a sensor-assay potency score (higher = more potent) of 0.104.

For TAAAAGGTCGTTTACTTGCTGT, the sensor-assay potency score (higher = more potent) is -0.0412.

Another assay addresses LILRA4. Described as above. The conditions noted are these: shRNA.
TAATGGAGGAAGCATCTTCTAC registered a sensor-assay potency score (higher = more potent) of -1.03.

As to TAGCCGTAGCATCTGAATGTAC, the sensor-assay potency score (higher = more potent) is -0.777.

The sequence TTCTCTCCTGAGGTCACCGTGG had a sensor-assay potency score (higher = more potent) of -1.07.

TTGATCTCAGACGCAACGGGGG had a sensor-assay potency score (higher = more potent) of -1.08.

The sequence AATCTGACTTCTTTTGTGCTGG came in with a sensor-assay potency score (higher = more potent) of 0.00913.

TTTTCATAGCCGTAGCATCTGA came in with a sensor-assay potency score (higher = more potent) of -1.2.

TCCTCAATCAGAGTGAACCTGC gave a sensor-assay potency score (higher = more potent) of -0.933.

Regarding TAGGTTTTCTGCCTGCACCCGG, the sensor-assay potency score (higher = more potent) is -0.532.

TTGTGTGCGCCGTAGCATCTGT came in with a sensor-assay potency score (higher = more potent) of -0.739.

Consider TCCTTGTACAGAGTGTATCTGA, for which the sensor-assay potency score (higher = more potent) is -0.799.

As to TAGCATCTGAATGTACCCCTGT, the sensor-assay potency score (higher = more potent) stood at 0.139.

For the sequence TTTGGGTAGGTTTTCTGCCTGC, the sensor-assay potency score (higher = more potent) was -0.143.

The next assay addresses LILRB3. Described as above. The conditions noted are these: shRNA.
As to TTCCGTCTAAGGGTCAAGCTGT, the sensor-assay potency score (higher = more potent) is -0.222.

Turning to TTAGTCATCTTTGAGTCAGGTG, the sensor-assay potency score (higher = more potent) was -0.0536.

In the case of TGCTGTGACGCTGACGTCGGAG, the sensor-assay potency score (higher = more potent) is -0.552.

The sequence TATGCAGTCGGTACTCCTGGGC returned a sensor-assay potency score (higher = more potent) of -0.223.

For the sequence TTTATGCAGTCGGTACTCCTGG, the sensor-assay potency score (higher = more potent) is -0.617.

In turn, TGACTGTCCAGCTCCACCCTGT yielded a sensor-assay potency score (higher = more potent) of -0.563.

Regarding TTGATTGTTGAGAAGTCTGTTG, the sensor-assay potency score (higher = more potent) was -0.405.

With TTGTTGAGAAGTCTGTTGCTTT, the sensor-assay potency score (higher = more potent) is -0.0209.

Regarding TTTCTCTGGTCAGATGTCCTGT, the sensor-assay potency score (higher = more potent) is -0.223.

TTATGCAGTCGGTACTCCTGGG came in with a sensor-assay potency score (higher = more potent) of -0.343.

For TTGTGTGCACCGTAGCACCTGT, the sensor-assay potency score (higher = more potent) was -0.532.

TATTAGTCATCTTTGAGTCAGG returned a sensor-assay potency score (higher = more potent) of -0.452.

A further assay concerns the target LIMK2. The description is as above. The conditions noted are these: shRNA.
Sequence TCGTTGACAGTCCTGTACCATA had a sensor-assay potency score (higher = more potent) of -1.6.

ATGAACTTGAGCACATTGGGGT came in with a sensor-assay potency score (higher = more potent) of -0.105.

Turning to TACAGCACACCAATGAACTTGA, the sensor-assay potency score (higher = more potent) is -0.145.

Sequence TTTCTTTCGTCCACACACTTGA displayed a sensor-assay potency score (higher = more potent) of 0.0479.
